Growth data for 39 compounds are collected here from PubChem BioAssay (NCI).

The panel holds about 83,000 compounds, 20% with a hit somewhere; the sample as a whole holds those more often.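 Cells were grown in 96-well plates and exposed to the test compound at a single concentration for 48 hours; results are reported as percent growth, with values below 10 considered active.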 A number with no mark means an inactive call. The source made the active and inactive calls.

The subject of one assay is UACC-62 melanoma. The assay can be described thus: NCI-60 one-dose screen, 48 h (100 = growth as untreated, 0 = no growth, -100 = all killed). To be noted: 10 µM unless noted.
Consider `CNC(=O)Nc1ccc(Nc2cc(-c3ccc(-n4cccn4)cc3)[nH]n2)c(C)c1`, for which the growth is 114%.

As to `O=C(CCCCCCNC(=O)c1csc(Br)n1)NO`, the growth was 14.4%. Consider `NS(=O)(=O)c1ccc(Nc2nc(N/N=C/c3ccc4c(c3)OCO4)nc(Nc3ccccc3)n2)cc1`, for which the growth is 78.4%. Still for that read-out and setting: next, `CCc1cc2c(cc1Cl)nc1c(=O)[nH]c(=O)nc-1n2CCOCC(C)C`: 72.1%.

Consider `COc1cc(C(=O)c2cc(C(C)=O)c3cccc(C)n23)cc(OC)c1OC`, for which the growth was 23.3%. On the same count and under the same terms, the value for `Nc1ncc(-c2ccc3ncnc(NCc4ccccc4)c3c2)cn1` was 44.8%; that for `COc1ccc2c(c1)c(-c1nn3cc(-c4ccncc4)nc3s1)cn2C` was 68.7%.

The next assay has as its system LOX IMVI melanoma. The assay is described as above. To be noted: 10 µM unless noted.
Regarding `C#C[C@]1(O)CC[C@H]2[C@@H]3CC=C4c5sc(N(C)c6ccccc6)nc5CC[C@]4(C)[C@H]3CC[C@@]21C`, the growth is 67.8%. The same measure, in the same setting: the value for `CC(=O)c1c([Si](C)(C)C)c2cc(C#N)ccn2c1C(=O)c1ccc(Br)cc1` was 99.6%; that for `O=C(CSc1nc2ccccc2c(=O)n1-c1ccc(Cl)c(Cl)c1)Nc1ccc(S(=O)(=O)Nc2ccc(Cl)nn2)cc1` was 97.4%; that for `C#CCN(C)CCCOc1ccc(NCc2ccc(/C=C/C(=O)NO)cc2)cc1Cl` was -69.5% (active). The same measure, in the same setting: the value for `O=C(NNc1nc2cc(F)cc(F)c2n2cccc12)c1cccnn1` was 6.98% (active); that for `COc1ccc(/C(=N\NC(N)=S)c2ccc(Cl)cc2)cc1OC` was 40.5%. On to `COc1ccc(-c2c(C(N)=O)c(N)n(Cc3nc4ccccc4[nH]3)c(=O)c2C#N)c(OC)c1`, for which the growth is 96.4%.

`Cc1cc(Br)ccc1-n1cc(C#N)c(N)c1C(=O)c1ccc(Br)cc1`: the growth is 96.6%. On the same count and under the same terms, next, `CN1CCN(Cc2ccc(NC(=O)c3cncc(C#Cc4cnc(N)nc4)c3)cc2C(F)(F)F)CC1`: 4.32% (active).

Take `CCOC(=O)c1c(NC(=O)c2ccc(C(F)(F)F)cc2)sc2c3c(ccc12)OCN(C)C3`: the growth was -95.1% (active). As to `O=C1CSC(c2cn(-c3ccccc3)nc2-c2ccc(Cl)cc2)N1c1ccccc1` (stereo unspecified), the growth was 100%.

In the case of `COc1ccc(-c2c3c(cn2Cc2cccc(OC)c2)-c2oncc2CCC3)cc1`, the growth is 95.2%. `C#C[C@]1(O)CC[C@H]2[C@@H]3CC=C4c5sc(Nc6ccc(C)cn6)nc5CC[C@]4(C)[C@H]3CC[C@@]21C`: the growth was -61.7% (active). Regarding `CCCCCCOC(=O)c1cc(-c2ccc(F)cc2)nc2ccccc12`, the growth was 91.3%. Take `CN1CCN(c2ccc(Nc3nc(NCCNS(=O)(=O)c4ccccc4)c4sccc4n3)cc2)CC1`: the growth was 108%. The same measure, in the same setting: next, `CN1CCN(Cc2ccc(NC(=O)c3cncc(C#Cc4cnc5ccc(O[C@@H]6CCOC6)nn45)c3)cc2C(F)(F)F)CC1`: -96.9% (active). The same measure, in the same setting: next, `CC(C)(C)Nc1nc2c(OCCc3ccccc3)cccn2c1-c1ccc([N+](=O)[O-])cc1`: 54.7%; `N#Cc1c(-c2cccs2)cc(-c2cnccn2)nc1SCC(=O)N/N=C/c1ccc(Cl)cc1`: 92%. The same measure, in the same setting: next, `CN(C)CCCOc1ccc(C(=C(c2ccccc2)C2CCCC2)c2ccc(OCCCN(C)C)cc2)cc1`: -84.3% (active). Turning to `N#Cc1nc(-c2ccc(Cl)cc2)oc1N1CCC(S(=O)(=O)N2CCOCC2)CC1`, the growth was 81.7%.

In the case of `CC(=O)C1=C(C)NC(NNc2ccccc2)=NC1c1ccc([N+](=O)[O-])cc1` (stereo unspecified), the growth was 77.1%. Still for that read-out and setting: the value for `COC(=O)c1ccc(NC2=C(Cl)C(=O)C(C)=C(C)C2=O)cc1` was 24.7%.

For `C=C(C=O)[C@@H]1CC[C@]2(C(=O)O)CC[C@]3(C)C(CC[C@@H]4[C@@](C)(CCC#N)[C@H](C(=C)C=O)CC[C@]43C)[C@@H]12` (stereo partly specified), the growth was -81.7% (active). Same read-out and setting: the value for `CCOC(=O)C1=C(C)NC(C)=C(C(=O)OC(C)C)C1c1cccc(C#N)c1` (stereo unspecified) was 95.2%. `CC1(C)CC[C@]23CC[C@]4(C)[C@H](CC[C@@H]5[C@@]6(C)CC[C@H](NCO)C(C)(C)[C@@H]6CC[C@]54C)[C@H]2[C@H]1OC3`: the growth is -89.9% (active).

On to `COc1ccc(C(=NNS(=O)(=O)c2ccc(C)cc2)c2ccccc2)cc1OC`, for which the growth is 106%. On the same count and under the same terms, the value for `COc1cccc2c1C=CC1(O2)Oc2cccc(OC)c2C=C1C` (stereo unspecified) was 24.5%; that for `Cc1csc(/N=C(N)/N=C(\N)c2cccnc2)n1` was 74.7%. Still for that read-out and setting: next, `Cc1ccc(/C=N/Nc2nc(Nc3ccccc3)nc(Nc3ccc(S(N)(=O)=O)cc3)n2)cc1`: 54.9%.

Turning to `CCCC[n+]1ccc(SCC(=O)n2ccc3ccccc32)c2ccccc21`, the growth was 101%.

Turning to `O=[N+]([O-])c1ccc(NC(=S)NNC(=S)Nc2ccc(Br)cc2)cc1`, the growth is 60.9%.

As to `CCOP(=O)(OCC)OC[C@]12CCC(C)(C)CC1C1=CC[C@@H]3[C@@]4(C)CCCNC(C)(C)[C@@H]4CC[C@@]3(C)[C@]1(C)CC2` (stereo partly specified), the growth is 25.3%.

For the compound `CNC(=O)Nc1ccc(Nc2cc(-c3ccc(-n4cccn4)cc3)[nH]n2)c(C)c1`, the growth was 129%. Same read-out and setting: next, `O=C(CCCCCCNC(=O)c1csc(Br)n1)NO`: 13.8%; `NS(=O)(=O)c1ccc(Nc2nc(N/N=C/c3ccc4c(c3)OCO4)nc(Nc3ccccc3)n2)cc1`: 26.7%.

For the compound `CCc1cc2c(cc1Cl)nc1c(=O)[nH]c(=O)nc-1n2CCOCC(C)C`, the growth is 49.8%.

Turning to `COc1cc(C(=O)c2cc(C(C)=O)c3cccc(C)n23)cc(OC)c1OC`, the growth was 39.2%. Take `Nc1ncc(-c2ccc3ncnc(NCc4ccccc4)c3c2)cn1`: the growth is 38.6%. The same measure, in the same setting: next, `COc1ccc2c(c1)c(-c1nn3cc(-c4ccncc4)nc3s1)cn2C`: 65.9%.
